PubChem BioAssay
The source made the active and inactive calls. Unless noted, the rule behind the calls is not given here.

Legend:
[1] = anti-His antibody binders, primary screen, artefact control for SMM control protein annotation, biochemical, small-molecule microarray, 635 nm fluorescence (AID 1128); conditions: anti-His Alexa647 antibody binding, higher = more signal;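 note: score merges feature fluorescence with signal-to-noise for each printed compound spot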
[2] = test system: Human papillomavirus type 1a E7 protein (residues 1-88); assay: HPV1a E7 small-molecule binders, primary screen, biochemical, small-molecule microarray, residues 1-88, 635 nm (AID 1129); conditions: small-molecule microarray binding, fluorescence 635 nm; higher = more signal
[3] = biological target: Focal adhesion kinase 1 (Homo sapiens) (UniProt Q05397); assay: small-molecule microarray binders of FAK, primary screen, biochemical, 635/667 nm fluorescence, BSA, DTT (AID 1130); conditions: PTK2 binding, 635 nm fluorescence, higher = more signal;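 note: composite of spot emission at 667 nm and signal to noise over triplicate slides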
[4] = test system: Fibrinogen (Alexa647-labelled); assay: fibrinogen binders on compound microarrays, profiling panel, artefact control for SMM control-protein annotation, biochemical, small-molecule microarray, 635/667 nm fluorescence (AID 1131); conditions: fibrinogen-A647 binding fluorescence, higher = more signal;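 note: z-score merges 667 nm fluorescence with per-spot signal-to-noise over triplicate slides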
[5] = biological target: Follistatin (Homo sapiens) (UniProt P19883); assay: follistatin binders on small-molecule microarrays, primary screen, biochemical, small-molecule microarray, 635/667 nm fluorescence (AID 1132); conditions: FST binding, 635 nm fluorescence, higher = more signal
[6] = biological target: Fibroblast growth factor 2 (Homo sapiens) (UniProt P09038); assay: FGF2 binders on small-molecule microarrays, primary screen, biochemical, small-molecule microarray, 635/667 nm fluorescence (AID 1133); conditions: small-molecule microarray binding, FGF2, fluorescence 635/667; higher = more signal
[7] = mitochondrial membrane potential change in A549 cells, profiling panel, cell-based, JC-1 fluorescence, basal, 24 h, 100 nL (AID 1138); conditions: higher = more signal;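 note: A549 lung adenocarcinoma cells under basal conditions with no added stimulus; test concentration not given here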
Lefty1 = Lefty1 binders on small-molecule microarrays, primary screen, biochemical, small-molecule microarray, 635/667 nm fluorescence (AID 1139); conditions: small-molecule microarray binding, fluorescence 635/667; higher = more signal
[8] = test system: wheat germ agglutinin (Triticum aestivum), Alexa647-labelled; assay: wheat germ agglutinin binders on compound microarrays, profiling panel, artefact control for SMM control-protein annotation, biochemical, small-molecule microarray, 635/667 nm fluorescence (AID 1140); conditions: WGA-A647 binding, 635 nm fluorescence, higher = more signal;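 note: score merges 667 nm feature emission with signal to noise over triplicate slides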
[9] = biological target: Luciferin 4-monooxygenase (Photinus pyralis) (UniProt P08659); assay: firefly luciferase enzyme inhibitors, primary screen, biochemical, luminescence, purified enzyme, 2006 set (AID 1141); conditions: SteadyGlo luminescence, 30 min, higher = more signal, called active from +8 up or from −8 down;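 note: cell-free assay with purified firefly luciferase at 100 ng per well in PBS; test concentration not given here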
[10] = test system: Wnt5a (protein binding on small-molecule microarray); assay: Wnt5a binders on small-molecule microarray, primary screen, biophysical, 635/667 nm fluorescence (AID 1142); conditions: 635 nm fluorescence, higher = more signal;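 note: fluorescence read at 667 nm with signal to noise per printed feature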
[11] = cell viability in Huh7 cells, primary screen, cytotoxicity control for HCV replication inhibitor project, CellTiter-Glo luminescence, basal, 48 h (AID 1143); conditions: Huh7 HCV replicon, higher = more signal, called active from +8 up or from −8 down;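 note: Huh7 hepatoma cells carrying a hepatitis C replication reporter with no stimulus; test concentration not given here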
[12] = P. aeruginosa biofilm formation inhibitors, primary screen, PAO1 strain, BacTiter-Glo luminescence, LB-PBS (AID 1144); conditions: 12 h, higher = more signal
[13] = CREB reporter modulators without forskolin, primary screen, cell-based, PC12, CRE-LacZ reporter, unstimulated (AID 1145); conditions: no forskolin, luminescence, 4.5 h, higher = more signal, called active from +8 up or from −8 down
[14] = CREB reporter modulators under forskolin, primary screen, cell-based, PC12, CRE-LacZ reporter, forskolin-stimulated (AID 1146); conditions: luminescence, 4.5 h, higher = more signal, called active from +8 up or from −8 down;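 note: PC12 cells with 6xCRE LacZ reporter stimulated by forskolin 10 µM; beta-galactosidase reporter signal reflecting CREB driven transcription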
[15] = biological target: Streptavidin (Streptomyces avidinii) (UniProt P22629); assay: streptavidin binders on small-molecule microarray, primary screen, artefact control for SMM compound annotation, biophysical, 635/667 nm fluorescence (AID 1147); conditions: streptavidin binding, higher = more signal;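 note: signal reflects streptavidin binding to arrayed compounds as a control protein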
[16] = small-molecule binders of probe aInhba, primary screen, biochemical, small-molecule microarray, 635/667 nm fluorescence (AID 1148); conditions: higher = more signal;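 note: score merges 667nm spot fluorescence with signal-to-noise for antibody binding to printed compounds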
Torsin-1A (Homo sapiens) [17] = biological target: Torsin-1A (Homo sapiens) (UniProt O14656); assay: torsin A binders from cell lysate, primary screen, small-molecule microarray, wild-type, 635/667 nm (AID 1149); conditions: COS7 hTOR1A-WT lysate, 635 nm fluorescence, higher = more signal
Torsin-1A (Homo sapiens) [18] = biological target: Torsin-1A (Homo sapiens) (UniProt O14656); assay: small-molecule binders of mutant TOR1A in lysate, primary screen, cell lysate, small-molecule microarray, COS7 lysate, 635/667 nm fluorescence (AID 1150); conditions: COS7 hTOR1A mutant lysate, 635 nm fluorescence, higher = more signal;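 note: score pools 667 nm emission and signal to noise measuring lysate protein binding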
[19] = test system: Sonic hedgehog protein (Shh); assay: small-molecule binders of Shh protein, primary screen, biochemical, small-molecule microarray, 635/667 nm fluorescence (AID 1151); conditions: small-molecule microarray binding, 635 nm fluorescence; higher = more signal;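 note: Shh protein binding to compounds spotted on small-molecule microarray slides; score combines spot fluorescence intensity with signal-to-noise across triplicate slides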

Chain of Follistatin (Homo sapiens) (P19883 whole entry, looked up): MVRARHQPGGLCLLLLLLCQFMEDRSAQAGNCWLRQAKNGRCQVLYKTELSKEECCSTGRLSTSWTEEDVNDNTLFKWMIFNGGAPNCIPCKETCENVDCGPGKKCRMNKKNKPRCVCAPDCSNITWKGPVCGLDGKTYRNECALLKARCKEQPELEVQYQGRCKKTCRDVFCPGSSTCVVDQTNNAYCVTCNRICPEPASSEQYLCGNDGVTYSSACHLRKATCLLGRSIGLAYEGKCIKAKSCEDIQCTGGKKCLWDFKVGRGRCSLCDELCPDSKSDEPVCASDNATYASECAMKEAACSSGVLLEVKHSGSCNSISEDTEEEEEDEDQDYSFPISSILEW
Chain of Torsin-1A (Homo sapiens) (O14656 whole entry, looked up): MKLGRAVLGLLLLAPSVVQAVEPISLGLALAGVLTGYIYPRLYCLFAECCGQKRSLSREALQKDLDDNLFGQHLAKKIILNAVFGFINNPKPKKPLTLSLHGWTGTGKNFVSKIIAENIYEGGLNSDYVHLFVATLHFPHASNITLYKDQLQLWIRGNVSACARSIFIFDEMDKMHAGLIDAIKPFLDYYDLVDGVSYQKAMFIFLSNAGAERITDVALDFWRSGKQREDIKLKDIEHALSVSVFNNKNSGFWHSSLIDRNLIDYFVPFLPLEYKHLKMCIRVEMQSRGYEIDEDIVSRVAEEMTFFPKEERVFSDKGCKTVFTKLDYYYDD
Chain of Fibroblast growth factor 2 (Homo sapiens) (P09038 whole entry, looked up): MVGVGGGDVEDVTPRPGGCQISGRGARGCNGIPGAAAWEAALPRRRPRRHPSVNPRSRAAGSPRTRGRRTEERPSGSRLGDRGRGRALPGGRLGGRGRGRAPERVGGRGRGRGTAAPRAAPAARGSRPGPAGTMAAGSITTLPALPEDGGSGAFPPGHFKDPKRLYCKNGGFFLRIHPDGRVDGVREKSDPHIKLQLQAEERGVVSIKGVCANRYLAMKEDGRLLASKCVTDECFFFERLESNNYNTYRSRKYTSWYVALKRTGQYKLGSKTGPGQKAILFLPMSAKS
Chain of Focal adhesion kinase 1 (Homo sapiens) (Q05397 whole entry, looked up): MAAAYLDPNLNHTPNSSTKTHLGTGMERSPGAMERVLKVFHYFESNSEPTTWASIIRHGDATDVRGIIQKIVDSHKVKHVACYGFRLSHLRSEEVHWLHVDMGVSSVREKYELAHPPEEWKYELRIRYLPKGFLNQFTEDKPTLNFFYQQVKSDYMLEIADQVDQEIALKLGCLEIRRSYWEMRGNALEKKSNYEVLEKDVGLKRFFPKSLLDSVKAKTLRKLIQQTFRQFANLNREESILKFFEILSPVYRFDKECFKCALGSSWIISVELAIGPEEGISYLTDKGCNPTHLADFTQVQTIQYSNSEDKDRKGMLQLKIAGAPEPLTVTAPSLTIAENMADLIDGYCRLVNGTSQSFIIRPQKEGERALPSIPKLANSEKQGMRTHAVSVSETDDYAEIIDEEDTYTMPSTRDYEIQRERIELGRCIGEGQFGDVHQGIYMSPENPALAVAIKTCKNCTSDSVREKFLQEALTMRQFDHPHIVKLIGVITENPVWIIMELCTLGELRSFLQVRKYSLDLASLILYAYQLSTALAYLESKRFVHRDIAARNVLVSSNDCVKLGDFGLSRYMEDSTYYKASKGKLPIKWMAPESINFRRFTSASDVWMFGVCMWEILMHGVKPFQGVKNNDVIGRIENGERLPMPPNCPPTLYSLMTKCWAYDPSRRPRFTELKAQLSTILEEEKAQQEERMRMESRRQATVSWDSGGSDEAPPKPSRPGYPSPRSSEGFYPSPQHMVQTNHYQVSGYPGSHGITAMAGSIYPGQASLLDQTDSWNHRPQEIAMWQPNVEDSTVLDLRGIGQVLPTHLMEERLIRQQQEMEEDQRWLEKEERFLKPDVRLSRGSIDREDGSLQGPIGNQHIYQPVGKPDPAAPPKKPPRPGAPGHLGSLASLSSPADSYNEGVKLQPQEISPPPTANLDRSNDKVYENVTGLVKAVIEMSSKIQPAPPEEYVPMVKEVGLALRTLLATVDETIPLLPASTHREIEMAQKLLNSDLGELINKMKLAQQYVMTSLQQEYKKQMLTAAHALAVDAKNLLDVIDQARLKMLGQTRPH
Chain of Luciferin 4-monooxygenase (Photinus pyralis) (P08659 whole entry, looked up): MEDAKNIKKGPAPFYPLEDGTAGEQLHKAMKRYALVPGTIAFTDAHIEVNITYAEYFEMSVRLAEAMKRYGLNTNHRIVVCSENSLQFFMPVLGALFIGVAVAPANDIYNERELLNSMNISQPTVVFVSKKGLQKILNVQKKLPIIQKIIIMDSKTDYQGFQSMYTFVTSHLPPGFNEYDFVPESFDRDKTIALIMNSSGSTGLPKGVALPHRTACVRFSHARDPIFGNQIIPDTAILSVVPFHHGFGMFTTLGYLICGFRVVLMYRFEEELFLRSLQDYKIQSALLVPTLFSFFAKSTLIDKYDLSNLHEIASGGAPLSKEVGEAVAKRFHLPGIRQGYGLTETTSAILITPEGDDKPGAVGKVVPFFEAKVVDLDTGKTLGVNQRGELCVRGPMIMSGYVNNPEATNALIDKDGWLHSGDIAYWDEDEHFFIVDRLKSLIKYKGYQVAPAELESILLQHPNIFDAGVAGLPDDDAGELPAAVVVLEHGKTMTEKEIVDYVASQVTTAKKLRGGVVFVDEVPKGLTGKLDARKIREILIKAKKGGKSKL
Chain of Streptavidin (Streptomyces avidinii) (P22629 whole entry, looked up): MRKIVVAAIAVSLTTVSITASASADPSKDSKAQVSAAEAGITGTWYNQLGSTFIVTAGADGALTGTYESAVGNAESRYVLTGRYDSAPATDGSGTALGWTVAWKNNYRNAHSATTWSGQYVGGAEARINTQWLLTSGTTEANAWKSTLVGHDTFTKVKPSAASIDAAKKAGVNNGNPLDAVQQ

Q: Which composite z-score [1] does the source give for `C=CCC(OC(C)=O)[C@@H]1[C@@H](N(Cc2cc3ccccc3o2)C(=O)c2ccc(C)cc2)c2cc(OCCCO)ccc2N1C(=O)Cc1ccc(OC)cc1` (stereo not given in full) here?
A: Its composite z-score is 0.0464.

Q: And the composite z-score [2]?
A: Its composite z-score is -0.454.

Q: What about the composite z-score [3] of the same molecule?
A: The composite z-score was 0.0903.

Q: What about the composite z-score [4] of the same molecule?
A: The composite z-score was 0.0839.

Q: And the composite z-score [5]?
A: Its composite z-score is 0.924.

Q: What about the composite z-score [6] of the same molecule?
A: Its composite z-score is 0.158.

Q: What about the z-score [7] of the same molecule?
A: Its z-score is 1.33.

Q: What about the composite z-score (Lefty1) of the same molecule?
A: Its composite z-score is -0.0083.

Q: What about the composite z-score [8] of the same molecule?
A: Its composite z-score is 0.273.

Q: What about the z-score [9] of the same molecule?
A: The z-score was -1.37 (inactive).

Q: And the composite z-score [10]?
A: The composite z-score was 0.525.

Q: What about the z-score [11] of the same molecule?
A: Its z-score is -0.102 (inactive).

Q: And the z-score [12]?
A: Its z-score is -0.491 (inactive).

Q: What about the z-score [13] of the same molecule?
A: Its z-score is 0.558 (inactive).

Q: What about the z-score [14] of the same molecule?
A: The z-score was -0.409 (inactive).

Q: And the composite z-score [15]?
A: The composite z-score was 1.57.

Q: What about the composite z-score [16] of the same molecule?
A: Its composite z-score is -0.0044.

Q: And the composite z-score (Torsin-1A (Homo sapiens) [17])?
A: The composite z-score was -0.28.

Q: And the composite z-score (Torsin-1A (Homo sapiens) [18])?
A: Its composite z-score is 0.0194.

Q: And the composite z-score [19]?
A: The composite z-score was 0.809.

Q: With `C=CCOC(=O)[C@H]1[C@@H]2C(=O)O[C@@H](c3ccccc3)[C@@H](c3ccccc3)N2[C@@H](c2ccc(OCCOC(=O)[C@@H]3C[C@@H]4C(=O)N5CCC[C@H]5C(=O)N4[C@@H]3c3ccc(O)cc3)cc2)[C@]12C(=O)Nc1ccc(I)cc12` as the molecule, how does the composite z-score [1] read?
A: Its composite z-score is 0.796.

Q: And the composite z-score [2]?
A: The composite z-score was 0.246.

Q: And the composite z-score [3]?
A: Its composite z-score is 0.0398.

Q: And the composite z-score [4]?
A: Its composite z-score is 0.664.

Q: What about the composite z-score [5] of the same molecule?
A: The composite z-score was 1.36.

Q: What about the composite z-score [6] of the same molecule?
A: The composite z-score was 1.16.

Q: And the z-score [7]?
A: The z-score was -1.28.

Q: And the composite z-score (Lefty1)?
A: The composite z-score was 0.698.

Q: And the composite z-score [8]?
A: Its composite z-score is 0.671.

Q: And the z-score [9]?
A: Its z-score is -0.873 (inactive).

Q: And the composite z-score [10]?
A: Its composite z-score is 0.269.

Q: What about the z-score [11] of the same molecule?
A: Its z-score is -0.648 (inactive).

Q: And the z-score [12]?
A: Its z-score is -0.42 (inactive).

Q: What about the z-score [13] of the same molecule?
A: Its z-score is 0.423 (inactive).

Q: And the z-score [14]?
A: Its z-score is 0.016 (inactive).

Q: And the composite z-score [15]?
A: The composite z-score was 0.107.

Q: What about the composite z-score [16] of the same molecule?
A: The composite z-score was 0.177.

Q: What about the composite z-score (Torsin-1A (Homo sapiens) [17]) of the same molecule?
A: Its composite z-score is 0.655.

Q: What about the composite z-score (Torsin-1A (Homo sapiens) [18]) of the same molecule?
A: The composite z-score was 0.504.

Q: What about the composite z-score [19] of the same molecule?
A: The composite z-score was 1.72.

Q: Which composite z-score [1] does the source give for `CC1CC/C=C\[C@H]2OC34C=CCN(C(C)C)C(=O)[C@H]3N(CCCCCCO)C(=O)[C@@H]4C2C(=O)O1` (stereo not given in full) here?
A: The composite z-score was -0.641.

Q: What about the composite z-score [2] of the same molecule?
A: Its composite z-score is -1.09.

Q: And the composite z-score [3]?
A: Its composite z-score is -0.278.

Q: And the composite z-score [4]?
A: Its composite z-score is -1.25.

Q: What about the composite z-score [5] of the same molecule?
A: Its composite z-score is -0.583.

Q: What about the composite z-score [6] of the same molecule?
A: The composite z-score was -1.09.

Q: And the z-score [7]?
A: The z-score was 0.378.

Q: What about the composite z-score (Lefty1) of the same molecule?
A: The composite z-score was -0.547.

Q: And the composite z-score [8]?
A: Its composite z-score is -0.451.

Q: What about the z-score [9] of the same molecule?
A: Its z-score is -3.19 (inactive).

Q: What about the composite z-score [10] of the same molecule?
A: Its composite z-score is -0.574.

Q: What about the z-score [11] of the same molecule?
A: Its z-score is -0.183 (inactive).

Q: What about the z-score [12] of the same molecule?
A: Its z-score is -1.31 (inactive).

Q: And the z-score [13]?
A: The z-score was -0.342 (inactive).

Q: And the z-score [14]?
A: The z-score was -0.816 (inactive).

Q: What about the composite z-score [15] of the same molecule?
A: The composite z-score was -0.931.

Q: What about the composite z-score [16] of the same molecule?
A: Its composite z-score is -0.323.

Q: And the composite z-score (Torsin-1A (Homo sapiens) [17])?
A: Its composite z-score is -1.83.

Q: What about the composite z-score (Torsin-1A (Homo sapiens) [18]) of the same molecule?
A: The composite z-score was -1.19.

Q: What about the composite z-score [19] of the same molecule?
A: Its composite z-score is -0.159.
